In publication PMC7862700, “An all-to-all approach to the identification of sequence-specific readers for epigenetic DNA modifications on cytosine”:

Key:
Experiment in all cases: DAPPL (digital affinity profiling via proximity ligation, sequencing); 10 mM Tris-HCl pH 7.5, 50 mM NaCl, 1 mM DTT, 4% glycerol, room temperature, 30 min; GST-TFs on glutathione beads, 16-mer random dsDNA library, 0.1% formaldehyde crosslink after washing; high values mean tight binding
Settings in all cases: protein: recombinant; tags: N-terminal GST; dsDNA, one strand shown
GABPA = molecular target: T1, GABPA (Homo sapiens, UniProt Q06546 1-454)
T1 sequence: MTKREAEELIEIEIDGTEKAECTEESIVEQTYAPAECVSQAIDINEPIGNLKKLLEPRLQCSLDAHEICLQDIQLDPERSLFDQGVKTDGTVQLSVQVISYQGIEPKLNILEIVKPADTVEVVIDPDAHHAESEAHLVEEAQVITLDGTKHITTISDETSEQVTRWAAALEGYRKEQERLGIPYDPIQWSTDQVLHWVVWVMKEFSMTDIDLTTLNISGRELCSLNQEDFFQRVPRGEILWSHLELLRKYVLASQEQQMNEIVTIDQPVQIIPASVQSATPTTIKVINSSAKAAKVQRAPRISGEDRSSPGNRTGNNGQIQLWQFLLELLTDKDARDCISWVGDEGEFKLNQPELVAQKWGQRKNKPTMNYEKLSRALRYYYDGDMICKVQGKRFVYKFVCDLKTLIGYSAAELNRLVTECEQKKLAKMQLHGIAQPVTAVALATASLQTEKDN
In short: (§1)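 Pools were built from human transcription factors expressed in yeast as GST fusions, captured on glutathione beads and DNA-barcoded, along with a tag-only sample. Incubation with 200 nmole of a 16-mer random double-stranded DNA library lasted 30 min at room temperature in Tris/NaCl/DTT/glycerol buffer, and was followed by washing, 0.1% formaldehyde crosslinking, proximity ligation, PCR amplification and Illumina NextSeq500 sequencing. Binding signal is the quotient of each hexamer's read frequency for a factor and its frequency for the tag-only sample.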

ERG = molecular target: T2, ERG (Homo sapiens, UniProt P11308 1-479)
T2 sequence: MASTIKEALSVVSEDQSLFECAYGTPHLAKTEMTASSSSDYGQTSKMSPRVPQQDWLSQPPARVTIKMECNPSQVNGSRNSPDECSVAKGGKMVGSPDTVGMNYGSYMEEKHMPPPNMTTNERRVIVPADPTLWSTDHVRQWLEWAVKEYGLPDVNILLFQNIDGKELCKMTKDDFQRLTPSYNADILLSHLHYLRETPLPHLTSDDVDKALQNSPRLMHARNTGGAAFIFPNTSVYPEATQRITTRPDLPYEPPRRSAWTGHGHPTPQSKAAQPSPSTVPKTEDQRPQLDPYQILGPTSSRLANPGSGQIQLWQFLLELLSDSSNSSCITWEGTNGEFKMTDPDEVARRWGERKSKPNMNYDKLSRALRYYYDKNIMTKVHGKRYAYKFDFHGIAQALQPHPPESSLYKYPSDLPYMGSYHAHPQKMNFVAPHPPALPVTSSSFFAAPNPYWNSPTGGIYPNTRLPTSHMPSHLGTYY
In short: as §1

ELF1 = ELF1 (Homo sapiens, UniProt P32519 1-619)
In short: as §1

EHF = molecular target: T3, EHF (Homo sapiens, UniProt Q9NZC4 1-300)
T3 sequence: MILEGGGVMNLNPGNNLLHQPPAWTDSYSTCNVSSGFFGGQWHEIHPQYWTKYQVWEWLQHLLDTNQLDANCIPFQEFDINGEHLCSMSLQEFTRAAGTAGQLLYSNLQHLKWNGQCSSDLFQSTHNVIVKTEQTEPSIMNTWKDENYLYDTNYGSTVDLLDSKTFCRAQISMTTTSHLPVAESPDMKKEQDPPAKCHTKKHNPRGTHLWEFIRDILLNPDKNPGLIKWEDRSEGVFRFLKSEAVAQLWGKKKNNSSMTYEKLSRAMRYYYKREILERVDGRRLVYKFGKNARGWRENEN
In short: as §1

SPI1 = SPI1 (Homo sapiens, UniProt P17947 1-270)
In short: as §1

SPIB = SPIB (Homo sapiens, UniProt Q01892 1-262)
In short: as §1

FEV = molecular target: T4, FEV (Homo sapiens, UniProt Q99581 1-238)
T4 sequence: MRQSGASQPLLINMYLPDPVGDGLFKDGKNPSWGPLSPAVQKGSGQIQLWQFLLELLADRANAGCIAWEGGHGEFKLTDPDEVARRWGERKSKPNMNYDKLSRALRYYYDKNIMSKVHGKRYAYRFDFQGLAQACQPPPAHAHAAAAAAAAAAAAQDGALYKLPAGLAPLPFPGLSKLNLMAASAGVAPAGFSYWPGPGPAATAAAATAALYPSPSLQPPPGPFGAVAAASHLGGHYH
In short: as §1

ETV5 = ETV5 (Homo sapiens, UniProt P41161 1-510)
In short: as §1

ELF4 = ELF4 (Homo sapiens, UniProt Q99607 1-663)
In short: as §1

ELF3 = molecular target: T5, ELF3 (Homo sapiens, UniProt P78545 1-371)
T5 sequence: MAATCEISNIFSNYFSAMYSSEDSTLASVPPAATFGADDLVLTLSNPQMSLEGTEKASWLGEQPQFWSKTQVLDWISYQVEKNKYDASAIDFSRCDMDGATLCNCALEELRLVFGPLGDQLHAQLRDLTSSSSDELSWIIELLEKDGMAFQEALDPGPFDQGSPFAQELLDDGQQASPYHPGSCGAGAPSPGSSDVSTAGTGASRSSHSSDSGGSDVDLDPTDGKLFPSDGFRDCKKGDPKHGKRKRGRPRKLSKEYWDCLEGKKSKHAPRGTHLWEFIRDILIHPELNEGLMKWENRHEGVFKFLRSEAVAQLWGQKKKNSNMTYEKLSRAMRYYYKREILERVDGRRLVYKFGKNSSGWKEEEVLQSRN
In short: as §1

ETV1 = ETV1 (Homo sapiens, UniProt P50549 1-477)
In short: as §1

ERF = molecular target: T6, ERF (Homo sapiens, UniProt P50548 1-548)
T6 sequence: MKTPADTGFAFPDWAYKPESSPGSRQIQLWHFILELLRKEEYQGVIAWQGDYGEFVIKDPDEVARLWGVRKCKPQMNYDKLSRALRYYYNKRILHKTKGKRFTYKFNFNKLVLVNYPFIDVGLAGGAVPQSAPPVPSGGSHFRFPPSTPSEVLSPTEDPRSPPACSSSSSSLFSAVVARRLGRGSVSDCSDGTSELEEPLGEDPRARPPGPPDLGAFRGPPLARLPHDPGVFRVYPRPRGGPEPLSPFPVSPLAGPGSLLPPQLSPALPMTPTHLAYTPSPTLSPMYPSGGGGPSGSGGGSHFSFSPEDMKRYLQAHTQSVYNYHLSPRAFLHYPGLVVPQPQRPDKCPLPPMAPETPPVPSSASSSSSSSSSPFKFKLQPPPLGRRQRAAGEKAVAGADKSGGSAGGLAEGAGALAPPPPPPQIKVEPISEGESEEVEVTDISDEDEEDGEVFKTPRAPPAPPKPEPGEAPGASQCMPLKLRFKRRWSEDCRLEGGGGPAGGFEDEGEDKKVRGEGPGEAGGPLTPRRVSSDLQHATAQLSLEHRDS
In short: as §1

ETV3L = molecular target: T7, ETV3L (Homo sapiens, UniProt Q6ZN32 1-361)
T7 sequence: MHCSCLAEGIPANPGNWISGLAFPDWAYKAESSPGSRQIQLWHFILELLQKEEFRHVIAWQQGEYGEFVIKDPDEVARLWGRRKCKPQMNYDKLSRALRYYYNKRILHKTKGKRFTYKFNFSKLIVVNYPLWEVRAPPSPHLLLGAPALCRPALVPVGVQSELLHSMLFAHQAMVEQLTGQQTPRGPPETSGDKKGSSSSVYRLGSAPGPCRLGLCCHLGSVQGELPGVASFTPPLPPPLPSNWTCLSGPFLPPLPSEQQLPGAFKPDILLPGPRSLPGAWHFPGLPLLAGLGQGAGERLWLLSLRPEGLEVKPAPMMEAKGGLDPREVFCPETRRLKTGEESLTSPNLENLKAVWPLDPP
In short: as §1

SPDEF = molecular target: T8, SPDEF (Homo sapiens, UniProt O95238 1-335)
T8 sequence: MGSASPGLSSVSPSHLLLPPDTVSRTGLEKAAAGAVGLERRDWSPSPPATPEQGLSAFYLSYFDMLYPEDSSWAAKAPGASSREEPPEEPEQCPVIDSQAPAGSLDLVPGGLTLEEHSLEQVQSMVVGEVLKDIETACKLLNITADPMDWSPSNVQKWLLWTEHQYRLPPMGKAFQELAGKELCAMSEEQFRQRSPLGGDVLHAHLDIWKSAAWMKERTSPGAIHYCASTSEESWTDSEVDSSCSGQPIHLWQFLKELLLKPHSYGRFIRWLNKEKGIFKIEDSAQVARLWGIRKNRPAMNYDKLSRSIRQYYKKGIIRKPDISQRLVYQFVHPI
In short: as §1

ETV7 = molecular target: T9, ETV7 (Homo sapiens, UniProt Q9Y603 1-341)
T9 sequence: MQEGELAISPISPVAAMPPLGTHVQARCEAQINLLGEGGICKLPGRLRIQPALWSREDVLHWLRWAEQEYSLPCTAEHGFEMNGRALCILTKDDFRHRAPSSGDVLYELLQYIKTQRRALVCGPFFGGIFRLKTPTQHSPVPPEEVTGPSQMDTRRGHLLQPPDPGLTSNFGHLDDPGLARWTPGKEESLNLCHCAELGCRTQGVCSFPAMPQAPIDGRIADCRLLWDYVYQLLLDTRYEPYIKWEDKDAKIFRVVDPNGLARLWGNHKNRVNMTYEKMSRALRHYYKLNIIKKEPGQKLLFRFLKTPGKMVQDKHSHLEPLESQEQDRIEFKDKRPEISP
In short: as §1

ETV3 = molecular target: T10, ETV3 (Homo sapiens, UniProt P41162-2 1-143)
T10 sequence: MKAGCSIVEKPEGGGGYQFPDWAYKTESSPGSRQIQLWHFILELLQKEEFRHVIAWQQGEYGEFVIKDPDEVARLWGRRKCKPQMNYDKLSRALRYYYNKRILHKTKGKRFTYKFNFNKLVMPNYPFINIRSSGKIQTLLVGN
In short: as §1

Chain of ELF1 (P32519 whole entry): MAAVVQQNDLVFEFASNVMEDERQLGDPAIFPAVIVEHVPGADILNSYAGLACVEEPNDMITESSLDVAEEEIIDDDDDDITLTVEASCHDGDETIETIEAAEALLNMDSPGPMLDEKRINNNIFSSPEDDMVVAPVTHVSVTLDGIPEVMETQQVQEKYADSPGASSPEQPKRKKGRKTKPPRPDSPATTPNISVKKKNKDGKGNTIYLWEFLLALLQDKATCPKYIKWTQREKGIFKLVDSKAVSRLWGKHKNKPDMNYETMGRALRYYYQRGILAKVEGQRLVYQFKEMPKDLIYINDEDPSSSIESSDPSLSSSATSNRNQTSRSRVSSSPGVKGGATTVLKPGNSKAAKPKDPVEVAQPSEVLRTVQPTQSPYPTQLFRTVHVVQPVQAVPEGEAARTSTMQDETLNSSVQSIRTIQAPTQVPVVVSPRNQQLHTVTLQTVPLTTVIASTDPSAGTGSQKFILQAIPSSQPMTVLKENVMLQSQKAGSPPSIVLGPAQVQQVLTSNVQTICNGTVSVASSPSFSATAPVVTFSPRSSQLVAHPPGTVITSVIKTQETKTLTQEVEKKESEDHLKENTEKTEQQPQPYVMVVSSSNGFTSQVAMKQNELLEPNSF
Chain of ELF4 (Q99607 whole entry): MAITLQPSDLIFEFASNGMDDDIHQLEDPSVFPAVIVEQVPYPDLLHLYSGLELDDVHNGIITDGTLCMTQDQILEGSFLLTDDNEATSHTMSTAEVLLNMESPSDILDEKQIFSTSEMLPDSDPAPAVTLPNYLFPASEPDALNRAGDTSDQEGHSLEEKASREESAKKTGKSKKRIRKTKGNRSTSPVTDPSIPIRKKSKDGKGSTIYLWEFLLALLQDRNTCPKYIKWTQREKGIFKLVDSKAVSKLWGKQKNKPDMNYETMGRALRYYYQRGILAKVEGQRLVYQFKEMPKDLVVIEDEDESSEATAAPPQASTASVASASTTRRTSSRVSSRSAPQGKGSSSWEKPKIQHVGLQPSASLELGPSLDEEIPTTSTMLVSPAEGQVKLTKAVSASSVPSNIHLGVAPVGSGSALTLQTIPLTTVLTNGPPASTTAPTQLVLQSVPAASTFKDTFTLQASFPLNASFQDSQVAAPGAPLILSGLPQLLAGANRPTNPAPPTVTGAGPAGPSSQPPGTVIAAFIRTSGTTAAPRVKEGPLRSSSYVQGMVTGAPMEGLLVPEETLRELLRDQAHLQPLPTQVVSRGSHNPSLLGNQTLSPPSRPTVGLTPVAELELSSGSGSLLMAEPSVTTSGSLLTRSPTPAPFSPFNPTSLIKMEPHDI
Chain of ETV1 (P50549 whole entry): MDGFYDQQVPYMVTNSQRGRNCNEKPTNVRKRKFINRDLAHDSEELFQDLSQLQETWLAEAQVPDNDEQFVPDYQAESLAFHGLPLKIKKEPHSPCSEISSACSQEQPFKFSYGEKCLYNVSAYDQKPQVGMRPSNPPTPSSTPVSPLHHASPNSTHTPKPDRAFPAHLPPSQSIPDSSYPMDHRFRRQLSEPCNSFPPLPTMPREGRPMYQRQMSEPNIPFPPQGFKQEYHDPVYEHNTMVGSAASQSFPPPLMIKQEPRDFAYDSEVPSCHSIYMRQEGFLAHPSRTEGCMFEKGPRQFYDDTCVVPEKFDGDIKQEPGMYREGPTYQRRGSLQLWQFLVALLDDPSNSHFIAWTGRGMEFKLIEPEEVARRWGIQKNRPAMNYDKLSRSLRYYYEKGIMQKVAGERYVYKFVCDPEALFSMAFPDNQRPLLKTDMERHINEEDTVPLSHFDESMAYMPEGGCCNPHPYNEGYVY
Chain of SPIB (Q01892 whole entry): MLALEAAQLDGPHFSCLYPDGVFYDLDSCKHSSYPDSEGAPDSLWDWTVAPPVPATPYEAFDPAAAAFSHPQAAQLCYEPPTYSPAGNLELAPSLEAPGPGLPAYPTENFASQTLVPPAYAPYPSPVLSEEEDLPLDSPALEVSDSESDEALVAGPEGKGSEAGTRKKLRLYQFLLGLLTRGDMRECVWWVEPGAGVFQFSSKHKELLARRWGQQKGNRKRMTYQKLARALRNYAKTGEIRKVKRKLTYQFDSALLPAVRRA
Chain of ETV5 (P41161 whole entry): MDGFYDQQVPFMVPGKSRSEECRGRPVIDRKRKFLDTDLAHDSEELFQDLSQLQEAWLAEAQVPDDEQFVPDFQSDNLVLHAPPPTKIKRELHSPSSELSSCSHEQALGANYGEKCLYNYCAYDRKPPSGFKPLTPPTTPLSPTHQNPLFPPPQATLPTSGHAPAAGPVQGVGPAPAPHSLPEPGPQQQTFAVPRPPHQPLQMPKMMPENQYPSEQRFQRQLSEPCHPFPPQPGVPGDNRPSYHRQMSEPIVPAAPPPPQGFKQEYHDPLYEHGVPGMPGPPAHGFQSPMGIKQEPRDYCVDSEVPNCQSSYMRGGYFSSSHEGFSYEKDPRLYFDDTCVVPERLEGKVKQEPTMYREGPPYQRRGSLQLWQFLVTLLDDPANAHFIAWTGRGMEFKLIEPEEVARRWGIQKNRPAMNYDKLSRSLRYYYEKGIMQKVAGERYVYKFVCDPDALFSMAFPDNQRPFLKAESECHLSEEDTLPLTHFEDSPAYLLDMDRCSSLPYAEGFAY

## ACTGGA
GABPA
  binding signal: 1.12 fold enrichment (6-mer frequency, TF over GST control)
ERG
  binding signal: 1.08 fold enrichment (6-mer frequency, TF over GST control)
ELF1
  binding signal: 1.03 fold enrichment (6-mer frequency, TF over GST control)
EHF
  binding signal: 1.02 fold enrichment (6-mer frequency, TF over GST control)
SPI1
  binding signal: 1.1 fold enrichment (6-mer frequency, TF over GST control)
SPIB
  binding signal: 1.03 fold enrichment (6-mer frequency, TF over GST control)
FEV
  binding signal: 1 fold enrichment (6-mer frequency, TF over GST control)
ETV5
  binding signal: 1.09 fold enrichment (6-mer frequency, TF over GST control)
ELF4
  binding signal: 1.1 fold enrichment (6-mer frequency, TF over GST control)
ELF3
  binding signal: 1.1 fold enrichment (6-mer frequency, TF over GST control)
ETV1
  binding signal: 1.06 fold enrichment (6-mer frequency, TF over GST control)
ERF
  binding signal: 1.03 fold enrichment (6-mer frequency, TF over GST control)
ETV3L
  binding signal: 1.02 fold enrichment (6-mer frequency, TF over GST control)
SPDEF
  binding signal: 1.02 fold enrichment (6-mer frequency, TF over GST control)
ETV7
  binding signal: 1.01 fold enrichment (6-mer frequency, TF over GST control)
ETV3
  binding signal: 1.05 fold enrichment (6-mer frequency, TF over GST control)
